The values below come from PubChem BioAssay AID1851 (National Center for Advancing Translational Sciences (NCATS), 2009).

Hit rate of the full screen: of about 16,000 compounds, about 4,000 (25%) were called active. Another 26% or so got no clear call; they are omitted. The call rests on the fitted dose curve; in most records, active means well fitted curve in the direction sought with a large enough effect; inconclusive means small, poorly fitted or top-dose-only effect, or effect the other way; inactive means no such curve, though single readings can be large or run the other way. These entries were drawn from the full list.
On the % scale 0 is the no-effect control and ±100 the full control effect.

In the assay the target is Cytochrome P450 2C9 (Homo sapiens) (UniProt P11712). The experiment in a line: Cytochrome panel assay with activity outcomes. As to conditions: recombinant CYP, pro-luciferin dealkylation, luminescence, p450-cyp2c9; series mostly up to 57.1 µM; activity, negative = inhibition: at the top concentration.
Sequence of Cytochrome P450 2C9 (Homo sapiens) (P11712 whole entry, looked up): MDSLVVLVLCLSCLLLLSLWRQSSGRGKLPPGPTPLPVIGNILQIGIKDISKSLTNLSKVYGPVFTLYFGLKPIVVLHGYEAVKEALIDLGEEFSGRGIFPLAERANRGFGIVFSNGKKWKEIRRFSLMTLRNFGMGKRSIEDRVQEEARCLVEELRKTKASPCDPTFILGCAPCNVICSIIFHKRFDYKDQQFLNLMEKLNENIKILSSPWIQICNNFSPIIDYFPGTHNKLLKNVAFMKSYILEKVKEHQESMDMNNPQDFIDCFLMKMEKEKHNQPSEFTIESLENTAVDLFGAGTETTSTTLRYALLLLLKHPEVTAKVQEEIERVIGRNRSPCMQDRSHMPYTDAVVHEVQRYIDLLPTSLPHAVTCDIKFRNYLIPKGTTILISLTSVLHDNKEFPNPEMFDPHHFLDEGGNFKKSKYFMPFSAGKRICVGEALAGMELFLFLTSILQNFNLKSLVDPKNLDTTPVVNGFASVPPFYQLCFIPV
Take `N#CC(c1ccccn1)(c1ncc(C(F)(F)F)cc1Cl)N1CCOCC1` (configuration not stated): the “activity, negative = inhibition” value was -15.8% (inactive).

Turning to `COc1cc(/C=N/NC(N)=O)c(Br)cc1OCC(=O)Nc1ccccc1C`, the AC50 was 3.16 µM (active).

As for `COc1ccc(/C=C(/C(=O)Nc2ccccc2C(=O)NC(C)C)c2ccccc2)cc1`, the AC50 was 10 µM (active).

Take `CN(C)c1ccc(-c2cncnc2-n2ccnc2)cc1`: the activity, negative = inhibition was 15.2% [at 2.29 µM] (inactive).

Take `C[C@H](O)C(=O)C1=Nc2c(nc(N)[nH]c2=O)NC1`: the AC50 result is “inactive”.

`COc1ccc(/C=N/NC(=S)NC2CCS(=O)(=O)C2)cc1OC` (configuration not stated): the “activity, negative = inhibition” value is -28.4% (inactive).

For the compound `CS(=O)(=O)N1CCC[C@@]2(CCN(C(=O)Nc3ccccc3)C2)C1`, the “activity, negative = inhibition” value is 3.79% (inactive).

Consider `Cc1cnc(CNc2ncnc3ccc(-c4ccccc4C)cc23)cn1`, for which the activity, negative = inhibition was 0.0371% [at 2.29 µM] (inactive).

For the compound `Cc1cnc(CNc2ncncc2-c2cccc(C#N)c2)cn1`, the activity, negative = inhibition is -1.84% [at 2.29 µM] (inactive).

Take `CN1CCC2(CC1)CCN(C(=O)c1cc(C(F)(F)F)cc(C(F)(F)F)c1)CC2`: the “activity, negative = inhibition” value was 16.4% (inactive).

In the case of `CN1CC[C@@]2(CCN3CCc4c(oc5ccccc45)[C@@H]3C2)N(C)C1=O`, the “activity, negative = inhibition” value was -13.3% (inactive).

As to `COc1cccc(-c2cc(NCc3cnc(C)cn3)ncn2)c1`, the activity, negative = inhibition was 6.07% [at 2.29 µM] (inactive).

Take `CCCC(O)(CCC)C(=O)NN1CCCCC1`: the “activity, negative = inhibition” value was 5.53% (inactive).

As for `Fc1ccc(-c2ccnc3nc(N4CCOCC4)nn23)cc1`, the “activity, negative = inhibition” value is -26.9% (inactive).

Turning to `O=C(c1ccco1)N1CCC2(CC1)CN(c1ccc(-c3ccccc3)cc1)C2`, the “activity, negative = inhibition” value was -10.4% (inactive).

On to `CC1=NN(c2ccccc2)C(=O)C1`, for which the “activity, negative = inhibition” value is 8.09% (inactive).

For the compound `Cc1cc(NC(=O)Nc2ccc(N(C)C)cc2)c2cc(F)cc(F)c2n1`, the concentration at half-maximal activity (AC50) was 6.31 µM (active).

On to `O=C(CN(Cc1ccccc1)S(=O)(=O)c1ccc2c(c1)OCCO2)N/N=C/c1ccc(F)cc1`, for which the AC50 was 14.1 µM (active).

For the compound `COc1ccc(NC(=O)N2CCC3(CC2)CCN(S(=O)(=O)c2ccccc2)CC3)cc1`, the “activity, negative = inhibition” value was -14.8% (inactive).

`O=S(=O)(c1ccc(Cl)s1)N1CCc2ccccc2C1`: the half-maximal activity concentration (AC50) was 28.2 µM (active).

As for `O=C1CC(c2ccc3c(c2)OCO3)Sc2nc3ccccc3n21` (configuration not stated), the AC50 is 3.16 µM (active).

On to `COc1ccc(C2C(C(=O)N3CCOCC3)CCC(=O)N2c2ccc(OC)cc2)cc1` (configuration not stated), for which the “activity, negative = inhibition” value was -18.2% (inactive).

For the compound `CN(CCC(=O)O)S(=O)(=O)c1ccccc1`, the activity, negative = inhibition is 22.4% [at 11.4 µM] (inactive).

As to `Cn1c(=O)n(C)c2cc(S(=O)(=O)O)ccc21`, the “activity, negative = inhibition” value was 16.7% (inactive).

As for `CC(C)C(=O)N[C@H]1CCCN1C(=O)/C=C\c1ccccc1`, the activity, negative = inhibition is -2.39% [at 11.4 µM] (inactive).

As for `NC([N-]/N=C/c1ccccn1)=[S]=[Fe].O=S(=O)(O)O`, the activity, negative = inhibition is -29.5% [at 11.4 µM] (inactive).

As for `NS(=O)(=O)c1cc2c(cc1Cl)=NC(CCC(=O)O)=NS=2(=O)O`, the activity, negative = inhibition was 3.24% [at 11.4 µM] (inactive).

With `COc1ccc(NC(=O)N2CC3(CCN(S(=O)(=O)c4ccccc4)CC3)C2)cc1`, the “activity, negative = inhibition” value is 8.29% (inactive).

With `Cn1cc[nH]c1=S`, the “activity, negative = inhibition” value was 5.66% [at 25.6 µM] (inactive).

As for `Cc1nc(N=Nc2cc(S(=O)(=O)O)ccc2S(=O)(=O)O)c(COP(=O)(O)O)c(C=O)c1O`, the “activity, negative = inhibition” value is 13.1% (inactive).

`CCOc1ccc2[nH]c(=O)c(CN(CCc3ccccc3)C(=O)N3CCOCC3)cc2c1`: the half-maximal activity concentration (AC50) is 7.08 µM (active).

For `N#Cc1cccc(NC(=O)N2CCC3(CC2)CCN(C(=O)c2cccc(F)c2)CC3)c1`, the “activity, negative = inhibition” value was -11.7% (inactive).

Take `COc1ccc(-c2nc3cnc(N4CCNCC4)nc3n(Cc3cccc(OC)c3)c2=O)cc1`: the AC50 is 25.1 µM (active).

With `Cc1ccc([C@@]2(C)CC/C(=N/N=C3\CC[C@](C)(c4ccc(C)c(C)c4)c4cc(C)c(C)cc43)c3cc(C)c(C)cc32)cc1C`, the “activity, negative = inhibition” value was -6.14% [at 11.4 µM] (inactive).

Regarding `C[N+](C)(C)CCO`, the “activity, negative = inhibition” value was -12.4% (inactive).

Regarding `COc1ccc(OC)c2[nH]c(=O)c(CCNS(=O)(=O)c3ccc(C)cc3)cc12`, the AC50 is 3.55 µM (active).

`CC(C)(C)c1nnc(NC(=O)c2cc(-c3ccccc3)nc3ccccc23)s1`: the concentration at half-maximal activity (AC50) was 7.08 µM (active).

As to `CCCc1cc2c(n1Cc1ccc(OC)cc1)C(C)C1CN(C(=O)c3ccccc3)C(C)(C(=O)OC)C21` (configuration not stated), the concentration at half-maximal activity (AC50) was 12.6 µM (active).

Regarding `CCNc1ncc2nc(-c3cn(C)c4ccccc34)c(=O)n(CCC#N)c2n1`, the AC50 result was “inactive”.

For the compound `COc1ccc(NC(=O)N2CCCC3(CCN(S(C)(=O)=O)CC3)C2)cc1`, the “activity, negative = inhibition” value is 14.6% (inactive).

For the compound `O=C(Nc1ccccc1)N1CCC2(CC1)CCN(S(=O)(=O)c1ccccc1)CC2`, the “activity, negative = inhibition” value is -8.25% (inactive).

For the compound `COc1ccc(NC(=O)N2CC3(CCN(S(C)(=O)=O)CC3)C2)cc1`, the “activity, negative = inhibition” value was 10.7% (inactive).

As to `Cc1ccc(-n2nc(C)c3c2OC(N)=C(C#N)C3c2ccco2)cc1` (configuration not stated), the AC50 is 6.31 µM (active).

For the compound `O=C(COc1ccccc1Cl)NC(=S)Nc1cccc(NC(=O)c2ccccc2Cl)c1`, the AC50 is 0.794 µM (active).

With `C/C(=N\Nc1nnc(-c2ccccc2)c(-c2ccccc2)n1)c1cccc([N+](=O)[O-])c1`, the half-maximal activity concentration (AC50) is 20 µM (active).

Regarding `O=C(c1ccco1)N1CCC2(CC1)CCN(c1ccccc1)CC2`, the “activity, negative = inhibition” value is 1.38% (inactive).

For the compound `CN(C)CCCO[C@H]1[C@@H]2OC(C)(C)O[C@@H]2O[C@@H]1[C@H](O)CO`, the “activity, negative = inhibition” value is 20.5% [at 25.6 µM] (inactive).

On to `Cc1nc2cnc(N3CCN(C)CC3)nc2n(Cc2ccc(F)cc2)c1=O`, for which the “activity, negative = inhibition” value was -10.3% (inactive).

`Cc1noc(C)c1C(=O)N1CCC[C@@]2(CCN(Cc3cc(C(F)(F)F)cc(C(F)(F)F)c3)C2)C1`: the “activity, negative = inhibition” value was 15.9% (inactive).

With `Cc1cc2c(s1)CCCCC(=O)N2`, the “activity, negative = inhibition” value is -12% (inactive).

Consider `O=C1CC(c2cccs2)c2cc3c(cc2N1)OCO3` (configuration not stated), for which the AC50 is 15.8 µM (active).

Consider `Cc1cccc(NC(=O)CSc2nc3nc(C)cc(C)c3c(=O)[nH]2)c1`, for which the AC50 is 7.94 µM (active).
